Experimental findings from PubChem BioAssay AID1240 (Sanford-Burnham Center for Chemical Genomics, 2008) are described below.

The structures appear in SMILES notation. About 800 (1.6%) of roughly 50,000 compounds showed an effect of 50% or more. The sample as a whole holds a higher share of strong results than the screen did.

In the assay the target is Bcl-2-like protein 10 (Homo sapiens) (UniProt Q9HD36). The assay can be described thus: Phenotype converters, Bcl-B/TR3 peptide binding displacement, primary biochemical FP (AID 1240).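 Also: 0% = Bcl-B with tracer peptide and DMSO and 100% = tracer peptide lacking Bcl-B.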 The following applies: GST-Bcl-B / FITC-TR3 peptide fluorescence polarization; stronger effect = higher value; compound at 3.75 mg/L.
Sequence of Bcl-2-like protein 10 (Homo sapiens) (Q9HD36 whole entry, looked up): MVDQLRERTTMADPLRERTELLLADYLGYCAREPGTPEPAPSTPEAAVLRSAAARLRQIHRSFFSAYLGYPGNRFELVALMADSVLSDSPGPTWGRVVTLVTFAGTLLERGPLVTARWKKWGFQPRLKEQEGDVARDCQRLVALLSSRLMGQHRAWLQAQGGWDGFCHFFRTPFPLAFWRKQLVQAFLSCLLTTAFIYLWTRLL
On to `O=C1c2ccccc2-c2onc3c(N4CCN(c5ccccc5)CC4)ccc1c23`, for which the displacement amounted to -8.2%. Consider `O=C1C(=Cc2ccc(Sc3ccccc3)o2)C(=O)c2ccccc21`, for which the displacement was found to be 163%.

For the molecule `CCCCCCCNc1ccc(NC(=O)c2ccccc2)c2c1C(=O)c1ccccc1C2=O`, the displacement stood at 1.5%. For the molecule `CCOC(=O)NC(NC(=O)OCC)c1cccc([N+](=O)[O-])c1`, the displacement was found to be -5.1%.

`COc1ccc(/C=C2\SC(N3CCCC3)=NC2=O)c(OC)c1`: the displacement is -18.5%. `Cc1cc(C)c2c(N)c(C(=O)c3ccc(Br)cc3)sc2n1`: the displacement worked out at -7.3%. On to `CN1/C(=C\C=N\Nc2ccc([N+](=O)[O-])cc2)C(C)(C)c2ccccc21`, for which the displacement amounted to -4.6%.

For `O=c1c2c(nc3cc(-c4ccc(I)cc4)[nH]n13)CCS2`, the displacement came out at 97.5%. For the molecule `O=C(NCCCc1ccccc1)C(F)(F)F`, the displacement was 85.1%. For the molecule `Cc1ccc(/C=C(\C#N)c2nc(-c3ccc(C)c(C)c3)cs2)o1`, the displacement was -25.1%. In the case of `CC1=C(C(=O)Nc2ccccc2C)C(c2ccc(F)cc2)NC(=O)N1` (centres undefined), the displacement was found to be 16.2%. With `CCCCc1ccc(-c2csc(/C(C#N)=C/c3ccc(OC)c(OC)c3)n2)cc1` the figure was 4.8%. As for `CCOc1cc(/C=C2/C=C(c3ccc(OC)cc3)OC2=O)cc(I)c1OC`, the displacement was -6%.

With `CC1=C(C(=O)OC(C)C)C(c2ccc(F)cc2)C(C(=O)OC(C)C)=C(C)N1`, the displacement was determined as 54.7%.

Take `O=C(c1nn2c(C(F)(F)F)cc(-c3ccccc3)nc2c1Cl)N1CCCC1`: the displacement was 22.7%. Regarding `NC(=O)c1c(NC(=O)c2ccco2)sc2c1CCC2`, the displacement turned out to be 4.5%. In the case of `O=C1c2ccccc2NC(c2ccc(-c3ccccc3[N+](=O)[O-])o2)N1c1ccccc1` (centres undefined), the displacement is 16.8%. Regarding `CCOc1cc(/C=C2/C(=O)ON=C2c2ccc(Cl)cc2)ccc1OC`, the displacement was 118%.

For `Cc1ccc(OCCCN2CCN(C)CC2)c(C(C)(C)C)c1`, the displacement stood at -8%. Turning to `C=CCn1c(O)c(/C=C2\C=Nc3ccccc32)c(=O)[nH]c1=S`, the displacement is -2.9%.

On to `O=C(Nc1cccc(-c2nc3ccccc3s2)c1)c1ccc(-c2ccc([N+](=O)[O-])cc2)o1`, for which the displacement was found to be 70%. Take `COc1ccc(CN=Cc2c(O)n(-c3ccc(Cl)cc3)c(=O)[nH]c2=O)cc1`: the displacement amounted to -6.6%.

On to `COc1ccc(Nc2ncnc3ccc(C)cc23)cc1`, for which the displacement is 9%. Turning to `CC(=O)NC1=NC(=O)/C(=C\c2cccc(F)c2)S1`, the displacement was -29.1%.

For the molecule `CCCCOC(=O)c1cccc(NC(=O)COc2ccc3c(C)cc(=O)oc3c2)c1`, the displacement was determined as -41.8%. With `COc1ccc(/C(O)=C/c2nc3ccccc3oc2=O)cc1` the figure was -1.7%; with `O=C/C(=C\Nc1ccc(S(=O)(=O)CCO)cc1)c1nc2cc(Cl)ccc2o1`, 88.3%; with `COc1ccc(-n2c(=O)c3c4c(sc3n3c(SCC(N)=O)nnc23)CCCC4)cc1`, 0.7%.

For the molecule `O=c1/c(=C\c2ccc(OCc3ccc([N+](=O)[O-])cc3)cc2)sc2nc3ccccc3n12`, the displacement is 4.5%. The same measure for `O=C(N/N=C/c1ccc(O)cc1)c1cc(C2CC2)[nH]n1`: -10.1%; for `COc1cc([N+](=O)[O-])ccc1-c1ccc(/C=C2\C(=O)NC(=O)N(c3ccc(C)c(C)c3)C2=O)o1`: 75.5%; for `Cc1cccc(NC(=O)C(=O)NCc2ccco2)c1C`: 11%. Turning to `COc1cc(CN=Cc2c(O)n(-c3cc(OC)ccc3OC)c(=O)[nH]c2=O)cc(OC)c1`, the displacement is 1.6%. Take `COc1ccc(C2=C/C(=C/c3cccs3)C(=O)O2)cc1`: the displacement is 7.8%. As to `CCOc1ccc(/C=C2/SC(=S)N(CN3CCOCC3)C2=O)cc1`, the displacement is 8.8%.

As for `Cc1ccc(C(=O)Nc2ccc(NC(=O)c3ccco3)cc2)cc1C`, the displacement is -0.4%. On to `Cc1ccc(S(=O)(=O)Oc2cccc(/C=c3/sc4nc5ccccc5n4c3=O)c2)cc1`, for which the displacement was -0.5%. As for `Cc1ccc(N(CC(=O)NC(C)c2ccccc2)S(C)(=O)=O)cc1Cl` (centres undefined), the displacement is -1.3%. Turning to `Cc1ccc(N=C2NC(=O)/C(=C\c3ccc(C)o3)S2)cc1`, the displacement is -9.8%. `CCOc1cc(/C=C2/C(=O)NC(=O)N(c3ccccc3)C2=O)ccc1OCc1ccc([N+](=O)[O-])cc1`: the displacement amounted to 75.9%. With `O=C1NN(c2ccccc2)C(=O)/C1=C/c1ccc(-c2ccccc2Cl)o1` the figure was -13.5%; with `COc1ccc(-c2cc(C(F)(F)F)n3nc(C(=O)O)c(Cl)c3n2)cc1`, 3.2%. For `CC1(C)OC(=O)C(=Cc2ccc(-c3ccc(Cl)cc3Cl)o2)C(=O)O1`, the displacement is 34.4%. For `COc1ccc(/C=C2/C(=O)ON=C2c2ccccc2)cc1`, the displacement stood at 13.6%. As for `O=C1c2[nH]nc(-c3ccccc3)c2C(c2ccccc2F)N1c1ccccc1` (centres undefined), the displacement was -3.9%. Take `O=C(O)CCC(=O)Nc1ccc(S(=O)(=O)N2CCCCCC2)cc1`: the displacement was determined as 3%. For the molecule `CCOC(=O)C1C(=O)NCC2CCCC21` (centres undefined), the displacement is 4.6%. Consider `CCN(Cc1ccccc1)C(=O)c1ccccc1[N+](=O)[O-]`, for which the displacement turned out to be -11.3%. For the molecule `O=C(N/N=C/c1cccs1)C1CC(=O)N(c2ccccc2)C1` (centres undefined), the displacement turned out to be 25%. `CC(=O)Nc1sc2c(c1C(N)=O)CCC(C)C2` (centres undefined): the displacement was determined as 10.6%. As for `CCC1=NN2C(=N)/C(=C/c3cccc(OCc4ccccc4F)c3)C(=O)N=C2S1`, the displacement was 6.1%. As to `Cn1c(=O)c(N)c2c3c(c(Br)ccc31)C(=O)c1ccccc1-2`, the displacement turned out to be 159%. The same measure for `C=CCOC(=O)C1=C(C)NC(C)=C(C(=O)OCC=C)C1c1ccc(C)o1`: 12.2%; for `Cc1cc(-c2ccc(C=C3C(=O)NC(=S)NC3=O)o2)c([N+](=O)[O-])cc1C`: 26.1%; for `CC(=O)NC1=NC(=O)/C(=C\c2sccc2C)S1`: 98.2%. With `O=C(Nc1ccc2c(c1)OCCO2)c1ccc(Br)cc1` the figure was -0.2%; with `COc1cc(/C=C2\NC(=S)NC2=O)ccc1Oc1ccc([N+](=O)[O-])cn1`, 8.2%. On to `Cc1cccc(OCCn2c(N)nc3ccccc32)c1`, for which the displacement was -10.3%. In the case of `N#C/C(=C\c1ccc(Sc2ccccc2)o1)c1ccccc1`, the displacement was -14.9%.

For `C#CCn1cc(/C=C2\C(=O)NC(=O)N(c3ccc(C)cc3)C2=O)c2ccccc21`, the displacement turned out to be 66.4%.

Take `N#Cc1c(/N=C\c2ccc(N3CCOCC3)c([N+](=O)[O-])c2)sc2c1CCCC2`: the displacement amounted to 81.3%. For the molecule `O=C(/C=C/c1ccccc1OC(=O)c1cccnc1)c1ccccc1`, the displacement was -10.4%. As for `Cc1ccc(C(=O)Nc2ccc(N3CCOCC3)cc2)cc1C`, the displacement is 0.3%.

For `COc1cccc2cc(-c3nc(-c4ccc(C)c(C)c4)cs3)c(=O)oc12`, the displacement was found to be 80.5%.

On to `C=CCN1C(=O)/C(=C\c2ccc(OCc3ccccc3)cc2)SC1=S`, for which the displacement amounted to 11.4%.

For `COc1ccc(C2CC(=O)C3=C(C2)Nc2ccccc2NC3c2ccc(NC(C)=O)cc2)cc1OC` (centres undefined), the displacement is -4.9%. With `Cc1ccc2c(c1)C1C=CCC1C(c1ccccc1[N+](=O)[O-])N2` (centres undefined), the displacement came out at 6.9%. Consider `O=C(Nc1ccc(I)cc1)c1ccc(Cl)cc1Cl`, for which the displacement came to 6.9%. Take `O=C(CSc1ncn[nH]1)c1ccc(Br)cc1`: the displacement came to 8.5%. With `CCOc1ccc(C(=O)Nc2cc(OC)ccc2OC)cc1Br` the figure was -9%; with `COc1ccc(-c2noc(-c3ccc(C)c([N+](=O)[O-])c3)n2)cc1OC`, 54.4%; with `Cc1ccccc1C(=O)O/N=C(\N)c1cccc([N+](=O)[O-])c1`, -7.1%. Consider `CCn1cc(/C=C2\C(=O)NC(=O)N(c3ccc(Cl)cc3)C2=O)c2ccccc21`, for which the displacement is -18.6%. In the case of `O=C1/C(=C/c2ccc(-c3cccc([N+](=O)[O-])c3)o2)SC(=S)N1Cc1ccco1`, the displacement worked out at 9.9%. For the molecule `COc1ccc(/C(N)=N/OC(=O)c2ccc(Cl)cc2)cc1`, the displacement is 83.7%. As for `CC(C)OC(=O)c1ccc(NC(=O)c2cncc(Br)c2)cc1`, the displacement was 12.3%. With `CCOC(=O)C1=C(C)N=c2s/c(=C/c3ccc(Cl)cc3)c(=O)n2C1c1ccccc1` (centres undefined), the displacement is 90.8%. Regarding `COc1cccc(/C=C(\C#N)c2nc(-c3ccc(Br)cc3)cs2)c1`, the displacement is -7.3%. The same measure for `Cc1cc(C=C2C(=O)c3ccccc3C2=O)c(C)n1-c1ccc(N2CCOCC2)cc1`: 0.7%. In the case of `O=C(CSCc1ccccc1)Nc1nnc(/C=C/c2ccccc2)s1`, the displacement was 39.9%. The same measure for `Cc1ccc(S(=O)(=O)NCCOc2ccccc2Cl)cc1[N+](=O)[O-]`: 13%. For `O=c1c2ccccc2nc(/C=C/c2ccc3c(c2)OCO3)n1-c1cccc2ccccc12`, the displacement was 78.1%. With `COc1cc(C(=O)NCc2cccc3ccccc23)cc(OC)c1OC`, the displacement was 9.9%. Consider `CCOc1ccc(NC2=C(Cl)C(=O)N(c3cccc(Cl)c3Cl)C2=O)cc1`, for which the displacement was found to be 16.3%.

Regarding `O=C1c2ccccc2-c2onc3ccc(Cl)c1c23`, the displacement was 40.4%. The same measure for `COC(=O)C1=C(C)N(c2cc(C)cc(C)c2)/C(=C\c2sccc2C)C1=O`: 27%. For `COc1ccc(C(=O)/C=C\Nc2ccc(Cl)cn2)cc1`, the displacement came out at -23.9%. On to `Nc1c(C(=O)C2CC2)sc2nc(-c3cccs3)cc(C(F)(F)F)c12`, for which the displacement was 52.1%.

Consider `CCN1C(=O)/C(=C\c2cn(Cc3ccccc3)c3ccccc23)SC1=S`, for which the displacement was 3.3%. For `CCc1ccc(-n2c(C)cc(/C=C3/NC(=O)NC3=O)c2C)cc1`, the displacement was determined as -6.3%.

As to `COc1ccccc1NC(=O)c1ccc(Oc2ccc(C(=O)Nc3ccccc3OC)cc2)cc1`, the displacement was determined as -1.8%. For the molecule `CN(C)c1ccc(/C=C/C=C2/SC(N)=NC2=O)cc1`, the displacement is -17.2%. As for `CCOc1ccc(NC(=O)CC2S/C(=N\N=C\c3ccc(O)c(OC)c3)NC2=O)cc1` (centres undefined), the displacement is 9.6%. With `COc1ccc(-n2nc3cc(C)c(NC(=O)c4cc(Cl)ccc4OC)cc3n2)cc1` the figure was -5.3%; with `COc1ccc(NC(=O)C(=O)NCc2ccc(C)cc2)c(OC)c1`, 10.4%; with `O=C(NCc1cccs1)c1cc2n(n1)C(C(F)(F)F)CC(c1cccs1)N2` (centres undefined), 0%.

As to `O=C(Nc1nc2ccc(Br)cc2s1)c1cccs1`, the displacement was -3.7%.

For `CCCCOC(=O)c1ccc(NC(=O)COc2ccc3c(C)cc(=O)oc3c2)cc1`, the displacement was 28.5%. In the case of `COc1ccc(S(=O)(=O)Nn2cnnc2)cc1`, the displacement stood at -1%. Turning to `COc1cc(/C=C2\SC(NC(C)=O)=NC2=O)cc(Br)c1OC`, the displacement was 11.8%. As to `COC(=O)C1=C(C)N(c2ccccc2F)C(=O)/C1=C\c1ccc(F)cc1`, the displacement came out at 2.3%. The same measure for `O=C(N1CCOCC1)n1nnc2ccccc21`: 13.2%; for `COc1ccccc1OCCOc1cccc(/C=C2/SC(=S)N(C)C2=O)c1`: 95.5%. `O=C(CCN1C(=O)/C(=C\c2cccs2)SC1=S)Nc1nccs1`: the displacement is 120%.
